Activity calls are given as the source filed them. The call rests on the fitted dose curve; in most records, active means well fitted curve in the direction sought with a large enough effect in the repeat runs; inconclusive means weak or mixed curves; inactive means flat fitted curve, though single readings scatter.
experiment: qHTS assay to test for compound auto fluorescence at 590 nm (red) in HEK293 cells (AID 720679); conditions: red autofluorescence 540/590 nm; series mostly up to 91.3 µM; fluorescence, % of fluorescent control: at the top concentration
In short: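 Plates of HEK293 cells (10% dialyzed FBS) are treated with 23 nL compound or DMSO vehicle after a 4-5 hr attachment period, incubated overnight at 37C, and read for red fluorescence at 540/590nm.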
On the % scale 0 is the no-effect control and ±100 the full control effect.

SMILES | fluorescence, % of fluorescent control | outcome
CC(O)COC(C)(C)C (centres undefined) | 0.758% (inactive) | –
C[C@]12CCC(=O)C=C1CC[C@H]1[C@@H]3CC[C@](O)(C(=O)CO)[C@@]3(C)C[C@H](O)[C@@]12F | – | inactive
CCCCC1CCC(O)CC1 (centres undefined) | 0.245% (inactive) | –
CC(=O)O[C@H]1C[C@@H]2CC[C@@]1(C)C2(C)C | -0.226% (inactive) | –
CCCCCCCCCCOC(C)=O | -0.367% (inactive) | –
C=C(C)[C@@H]1CC=C(C)CC1 | -0.0967% (inactive) | –
O=C[O][Al]([O]C=O)[O]C=O | -0.309% (inactive) | –
C#CCN[C@@H]1CCc2ccccc21 | 0.0012% [at 46 µM] (inactive) | –
Cc1c(N)cccc1Cl | 0.155% (inactive) | –
c1ccc(B(c2ccccc2)c2ccccc2)cc1 | -0.0508% (inactive) | –
O=C1CCCCO1 | 0.184% (inactive) | –
OCC1CCC(CO)CC1 (centres undefined) | 0.142% (inactive) | –
CC1(C)O[C@H]2CC(=O)OC[C@]23[C@H]2CC[C@@]4(C)[C@H](c5ccoc5)OC(=O)[C@H]5O[C@]54[C@]2(C)C(=O)C[C@@H]13 | 0.21% [at 46 µM] (inactive) | –
Cn1c(=O)c2[nH]c(Br)nc2n(C)c1=O | -0.0632% [at 46 µM] (inactive) | –
c1ccc2cnccc2c1 | -0.683% (inactive) | –
CC1=NN(c2ccc(S(=O)(=O)O)cc2)C(=O)C1 | -0.266% (inactive) | –
CCCCOCC(C)O (centres undefined) | 0.0876% [at 95.7 µM] (inactive) | –

SMILES | fluorescence, % of fluorescent control | outcome
C=CCCCC | 0.0994% [at 95.7 µM] (inactive) | –
O=C(NCN1CCOCC1)c1cnccn1 | 0.131% [at 46 µM] (inactive) | –
N#Cc1cscn1 | -0.497% (inactive) | –
COC(=O)c1cccc(Cl)c1 | 0.0378% (inactive) | –
CN1CCOC(c2ccccc2)c2ccccc2C1 (centres undefined) | 0.0791% [at 18.6 µM] (inactive) | –
c1ccc2c(CC3=NCCN3)cccc2c1 | – | inactive
CC12CCC(C1)C(C)(C)C2O (centres undefined) | 0.0021% (inactive) | –
CC/C(C)=N\O[Si](C)(O/N=C(\C)CC)O/N=C(\C)CC | -0.0672% [at 95.7 µM] (inactive) | –
O=[N+]([O-])c1c(Cl)cc(Cl)cc1Cl | 0.198% (inactive) | –
CC(C)CO | -0.0459% [at 95.7 µM] (inactive) | –
[O]=[Mo](=[O])=[O] | 0.419% [at 18.6 µM] (inactive) | –
CC1=C(C(=O)O)N2C(=O)[C@@H](NC(=O)[C@H](N)C3=CCC=CC3)[C@H]2SC1 | -0.0748% [at 46 µM] (inactive) | –
CO/N=C(/C(=O)N[C@@H]1C(=O)N2C(C(=O)[O-])=C(C[n+]3ccn4ncccc43)CS[C@H]12)c1nsc(N)n1 | – | inactive
C=CC/C=C/C | -0.319% [at 95.7 µM] (inactive) | –
CC(C)CCOC(=O)c1ccccc1 | -0.0266% (inactive) | –
CCO | 0.358% [at 95.7 µM] (inactive) | –
O=Cc1ccccc1Cl | -0.0293% (inactive) | –

Source: PubChem BioAssay (Tox21)
